According to the supplement of paper PMC4466140:

target: CaNbp2; assay: SPOT peptide array binding signal intensity (averaged, normalized) (arbitrary units (background-subtracted, floor 0; scale differs between SH3 domains)); higher = stronger binding of the SH3 domain to the peptide
In short: (§1)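 GST-fused SH3 domains, from four yeast species, were produced in E. coli BL21(DE3) and captured on glutathione Sepharose. Membranes of cellulose carrying synthetic 15-mer peptides, in which cysteines had been replaced by serines, were exposed to each domain at 10 μg/ml overnight at 4°C in TBS-based blocking buffer. After anti-GST antibody, an HRP anti-mouse secondary and luminol, spots were imaged and quantified using Genespotter. Binding signal is normalized and background-subtracted spot intensity, averaged over replicates, in arbitrary units that differ between domains.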

Row | Binder | SPOT peptide array binding signal intensity
1 | NMLKKKPLKKPLKRF | 438

target: CaRvs167; assay: as above
In short: as §1

Row | Binder | SPOT peptide array binding signal intensity
2 | NMLKKKPLKKPLKRF | 47.7

target: CaRvs167-3; assay: as above
In short: as §1

Row | Binder | SPOT peptide array binding signal intensity
3 | NMLKKKPLKKPLKRF | 44

target: CaSho1; assay: as above
In short: as §1

Row | Binder | SPOT peptide array binding signal intensity
4 | NMLKKKPLKKPLKRF | 612

target: CaSla1-D1-D2; assay: as above
In short: as §1

Row | Binder | SPOT peptide array binding signal intensity
5 | NMLKKKPLKKPLKRF | 586

target: CaSla1-D3; assay: as above
In short: as §1

Row | Binder | SPOT peptide array binding signal intensity
6 | NMLKKKPLKKPLKRF | 370

target: ScAbp1; assay: as above
In short: as §1

Row | Binder | SPOT peptide array binding signal intensity
7 | NMLKKKPLKKPLKRF | 1040

target: ScBbc1; assay: as above
In short: as §1

Row | Binder | SPOT peptide array binding signal intensity
8 | NMLKKKPLKKPLKRF | 1.5

target: ScBem1-D1; assay: as above
In short: as §1

Row | Binder | SPOT peptide array binding signal intensity
9 | NMLKKKPLKKPLKRF | 31

target: ScBzz1-D1; assay: as above
In short: as §1

Row | Binder | SPOT peptide array binding signal intensity
10 | NMLKKKPLKKPLKRF | 10

target: ScBzz1-D2; assay: as above
In short: as §1

Row | Binder | SPOT peptide array binding signal intensity
11 | NMLKKKPLKKPLKRF | 22

target: ScCyk3; assay: as above
In short: as §1

Row | Binder | SPOT peptide array binding signal intensity
12 | NMLKKKPLKKPLKRF | 28

target: ScFus1; assay: as above
In short: as §1

Row | Binder | SPOT peptide array binding signal intensity
13 | NMLKKKPLKKPLKRF | 648

target: ScHof1; assay: as above
In short: as §1

Row | Binder | SPOT peptide array binding signal intensity
14 | NMLKKKPLKKPLKRF | 0.25

target: ScHse1; assay: as above
In short: as §1

Row | Binder | SPOT peptide array binding signal intensity
15 | NMLKKKPLKKPLKRF | 1740

target: ScLsb1; assay: as above
In short: as §1

Row | Binder | SPOT peptide array binding signal intensity
16 | NMLKKKPLKKPLKRF | 1

target: ScLsb2; assay: as above
In short: as §1

Row | Binder | SPOT peptide array binding signal intensity
17 | NMLKKKPLKKPLKRF | 1

target: ScLsb3; assay: as above
In short: as §1

Row | Binder | SPOT peptide array binding signal intensity
18 | NMLKKKPLKKPLKRF | 340

target: ScLsb4; assay: as above
In short: as §1

Row | Binder | SPOT peptide array binding signal intensity
19 | NMLKKKPLKKPLKRF | 94

target: ScMyo3; assay: as above
In short: as §1

Row | Binder | SPOT peptide array binding signal intensity
20 | NMLKKKPLKKPLKRF | 2

target: ScMyo5; assay: as above
In short: as §1

Row | Binder | SPOT peptide array binding signal intensity
21 | NMLKKKPLKKPLKRF | ≤ 0

target: ScNbp2; assay: as above
In short: as §1

Row | Binder | SPOT peptide array binding signal intensity
22 | NMLKKKPLKKPLKRF | 552

target: ScPex13; assay: as above
In short: as §1

Row | Binder | SPOT peptide array binding signal intensity
23 | NMLKKKPLKKPLKRF | 194

target: ScRvs167; assay: as above
In short: as §1

Row | Binder | SPOT peptide array binding signal intensity
24 | NMLKKKPLKKPLKRF | 7

target: ScSho1; assay: as above
In short: as §1

Row | Binder | SPOT peptide array binding signal intensity
25 | NMLKKKPLKKPLKRF | 1720

target: ScSla1-D1-D2; assay: as above
In short: as §1

Row | Binder | SPOT peptide array binding signal intensity
26 | NMLKKKPLKKPLKRF | 616

target: ScSla1-D3; assay: as above
In short: as §1

Row | Binder | SPOT peptide array binding signal intensity
27 | NMLKKKPLKKPLKRF | 261

target: SpAbp1-D1; assay: as above
In short: as §1

Row | Binder | SPOT peptide array binding signal intensity
28 | NMLKKKPLKKPLKRF | 1740

target: SpBbc1; assay: as above
In short: as §1

Row | Binder | SPOT peptide array binding signal intensity
29 | NMLKKKPLKKPLKRF | 4.25

target: SpBzz1-D1; assay: as above
In short: as §1

Row | Binder | SPOT peptide array binding signal intensity
30 | NMLKKKPLKKPLKRF | 279

target: SpBzz1-D2; assay: as above
In short: as §1

Row | Binder | SPOT peptide array binding signal intensity
31 | NMLKKKPLKKPLKRF | 48.2

target: SpCyk3; assay: as above
In short: as §1

Row | Binder | SPOT peptide array binding signal intensity
32 | NMLKKKPLKKPLKRF | 7.5

target: SpHof1; assay: as above
In short: as §1

Row | Binder | SPOT peptide array binding signal intensity
33 | NMLKKKPLKKPLKRF | 134

target: SpHof1-2; assay: as above
In short: as §1

Row | Binder | SPOT peptide array binding signal intensity
34 | NMLKKKPLKKPLKRF | 26

target: SpHof1-3; assay: as above
In short: as §1

Row | Binder | SPOT peptide array binding signal intensity
35 | NMLKKKPLKKPLKRF | 804

target: SpHse1; assay: as above
In short: as §1

Row | Binder | SPOT peptide array binding signal intensity
36 | NMLKKKPLKKPLKRF | 772

target: SpLsb1; assay: as above
In short: as §1

Row | Binder | SPOT peptide array binding signal intensity
37 | NMLKKKPLKKPLKRF | 31.8

target: SpLsb4; assay: as above
In short: as §1

Row | Binder | SPOT peptide array binding signal intensity
38 | NMLKKKPLKKPLKRF | 388

target: SpMyo1; assay: as above
In short: as §1

Row | Binder | SPOT peptide array binding signal intensity
39 | NMLKKKPLKKPLKRF | 21.8

target: SpNbp2; assay: as above
In short: as §1

Row | Binder | SPOT peptide array binding signal intensity
40 | NMLKKKPLKKPLKRF | 536

target: SpPex13; assay: as above
In short: as §1

Row | Binder | SPOT peptide array binding signal intensity
41 | NMLKKKPLKKPLKRF | 73.5

target: SpRvs167; assay: as above
In short: as §1

Row | Binder | SPOT peptide array binding signal intensity
42 | NMLKKKPLKKPLKRF | 15.8

target: SpSla1-D1-D2; assay: as above
In short: as §1

Row | Binder | SPOT peptide array binding signal intensity
43 | NMLKKKPLKKPLKRF | 9

target: SpSla1-D3; assay: as above
In short: as §1

Row | Binder | SPOT peptide array binding signal intensity
44 | NMLKKKPLKKPLKRF | 106
